High-throughput results: PubChem BioAssay, The Scripps Research Institute Molecular Screening Center
The list is not random: actives were taken first. Their share in the collection is about 4.1%.
DAX1 inh-1: inhibitors of human orphan nuclear receptor DAX1 (NR0B1); HEK293 Gal4-DAX1 luciferase reporter, luminescence; inhibition, % at 6.75 µM; actives 0.99% (n = 340,000); AID 504766; P51843;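 active = inhibition above the mean over all tested compounds plus 3 SD, cut at about 4.2% in these data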;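 note: inhibition shows as a rise in luminescence from relieved DAX1 repression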
Target sequence (P51843 207-470 limits assumed): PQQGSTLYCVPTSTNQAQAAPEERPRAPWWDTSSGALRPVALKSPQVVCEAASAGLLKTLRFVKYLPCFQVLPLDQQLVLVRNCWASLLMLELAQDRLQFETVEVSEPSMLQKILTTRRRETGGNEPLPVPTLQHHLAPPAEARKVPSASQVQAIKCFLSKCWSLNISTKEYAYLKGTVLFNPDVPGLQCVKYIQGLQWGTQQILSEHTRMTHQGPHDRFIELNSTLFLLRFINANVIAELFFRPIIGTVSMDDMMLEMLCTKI
hcDAF12 agonist: H. contortus DAF-12 activation, primary screen. HEK293 hcDAF-12 lit1-tk-luc reporter, luminescence; 0% DMSO, 100% Δ7-dafachronic acid. activation, % at 6.8 µM. actives 1.4% (n = 370,000). AID 652067;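 active = activation above the mean of all tested compounds plus 3 SD, cut at about 5.5% in these data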
DAX1 inh-2: blocks DAX1 repression of SF-1 activated StAR promoter | inhibition, % at 6.8 µM | actives 1.1% (n = 370,000) | HEK293T StAR-luciferase reporter, SF-1/DAX-1 repression relief;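 active = inhibition above the mean over all tested compounds plus 3 SD, cut at about 3.6% in these data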;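 note: higher inhibition means more luminescence from relief of DAX-1 repression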
hgDAF-12 ag: hgDAF-12 agonism, primary luciferase screen | HEK293 GAL4-hgDAF12 UAS-luciferase reporter, agonist luminescence; normalized to butyrate control | activation, % at 6.8 µM | actives 1.8% (n = 370,000) | AID 687014;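 active = activation above a cutoff set at the mean of all screened compounds plus 3 SD, cut at about 10% in these data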
ssDAF-12 act: S. stercoralis DAF-12 activation, primary screen | HEK293 ssDAF-12/GRIP1 lit1-tk-luc reporter, luminescence; % of 3 µM dafachronic acid response | activation, % at 6.8 µM | actives 1% (n = 370,000) | AID 652126;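 active = activation above the mean over all tested compounds plus 3 SD, cut at about 0.9% in these data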
A number is an active result; - = inactive; . = no result given.

SMILES	DAX1 inh-1	hcDAF12 agonist	DAX1 inh-2	hgDAF-12 ag	ssDAF-12 act
Cc1cccc(OCc2nnc(SCC(=O)Nc3cccc(C(=O)N4CCOCC4)c3)n2C)c1	-	-	-	-	-
Cc1ccc(N2C(=NC(=O)c3ccccc3)SC3CS(=O)(=O)CC32)cc1 (stereo not drawn)	-	-	-	-	-
C/C(=N\NC(=O)c1nn(C)cc1Cl)c1ccncc1	-	-	-	-	-
O=C(Nc1ccc(-c2nc3ccccc3s2)c(O)c1)C1=COCCO1	4.9	-	-	-	-
CC(C)c1cc(O)c(-c2ccccc2)c(=O)n1-c1ccc(Cl)cc1	-	-	-	-	-
CC(=O)Nc1ccc(S(=O)(=O)NCC2CCCO2)cc1 (stereo not drawn)	5.1	-	-	-	-
O=C(CSc1nc2ccccc2c(=O)[nH]1)c1cccs1	-	-	-	-	-
COCCNC(=O)CN(C(=O)Cn1nnc2ccccc21)c1ccc(C)cc1	4.5	-	-	-	-
O=[N+]([O-])c1cc(N=Nc2ccc3ccccc3c2)ccc1O	-	-	-	-	1.3
O=C(Nc1cccc(C(F)(F)F)c1)C1CCCN(c2ncccn2)C1 (stereo not drawn)	-	-	-	-	-
O=C(CN1CCOc2ccccc21)NC1CC1	-	6.5	-	-	2.1
CCN(C(=O)CCc1cn(CC)c2ccccc12)c1ccc(Oc2cccnc2)cc1	.	-	3.6	11.4	-
COc1ccc(NC(=O)Nc2nccs2)cc1	-	-	-	11	-
CC(=O)NC(CCS(C)(=O)=O)C(=O)N1CCc2ccccc21 (stereo not drawn)	-	5.6	-	-	1.0
C=CCc1c(C)nc(N2CCSCC2)[nH]c1=O	4.3	-	-	-	-
O=C(Nc1cccnc1)c1cc(-c2ccccc2)on1	-	-	-	-	-
Cc1c(NC(=S)NC(NC(=O)C(C)(C)C)C(Cl)(Cl)Cl)c(=O)n(-c2ccccc2)n1C (stereo not drawn)	-	-	-	-	-
CCC(=O)Nc1ccc(C(=O)COC(=O)c2nc3nccc(C)n3n2)cc1	-	-	-	-	-
CN1CCN(c2ccc(-c3cc(NC=O)c4ncc(-c5ccc(F)c(Cl)c5)n4c3)cc2)CC1	.	-	-	-	-
CC(C)C[C@@H]1COc2cccc(N3CCSCC3)c2S(=O)(=O)N1C	.	-	-	-	-
COc1cc(C(=O)COC(=O)c2cc([N+](=O)[O-])ccc2N2CCOCC2)ccc1OC(F)F	-	-	-	-	-
COc1ccc(C(=O)Nc2nc3ccc(S(C)(=O)=O)cc3s2)cc1OC	-	-	-	-	-
Cc1cc(NC(=O)CSCC(=O)Nc2cc(C(F)(F)F)ccc2N2CCCCC2)no1	-	6.0	-	-	-
O=C(NCc1ccc(F)cc1)c1c2c(nc3ccccc13)CCC2	-	-	4.5	-	-
Cc1c(CC(=O)Nc2ccc(Cl)cc2)sc2ccc(Cl)cc12	6.4	-	-	-	-
SMILES	DAX1 inh-1	hcDAF12 agonist	DAX1 inh-2	hgDAF-12 ag	ssDAF-12 act
Cn1c(=O)c(Oc2ccc(Cl)cc2)c(O)c2ccccc21	-	-	-	-	1.1
CCOc1ccc(N2CC(C(=O)NCCc3ccccc3)CC2=O)cc1 (stereo not drawn)	-	-	-	-	-
COCCNC(=O)CN(Cc1ccc(OC)cc1)C(=O)CCC(=O)Nc1nccs1	-	-	-	-	-
O=C(NCc1cccnc1)c1nn2cccnc2c1Cl	5.0	-	-	-	-
CC1CCCCN1CCCNC(=O)CN1C(=O)c2cccnc2Oc2ccccc21 (stereo not drawn)	-	-	-	-	-
CC(NC(=O)c1ccccc1NS(=O)(=O)c1ccc(CCC(=O)O)cc1)c1ccccc1 (stereo not drawn)	-	-	-	-	-
CC(=NN1CCN(Cc2ccccc2Cl)CC1)c1ccc(O)cc1	.	-	-	-	-
O=C(O)Cc1sc(Nc2ccccc2)nc1-c1ccc(Cl)cc1	-	-	-	11	-
O=C1CS/C(=N/N=C/c2c[nH]c3ccccc23)N1	.	-	-	-	-
O=C(Nc1nc(-c2ccccn2)cs1)c1ccc2c(c1)OCCO2	-	-	3.8	11	-
CC(C)C(OC(=O)c1cccs1)C(=O)NCc1ccccc1 (stereo not drawn)	-	-	-	-	-
COc1cccc(-c2cc3onc(-c4ccccc4)c3c(=O)n2C)c1	-	-	-	12	-
COc1ccc(CCNC(=O)c2cccnc2Cl)cc1OC	6.3	-	-	-	-
